Measured values from ChEMBL document CHEMBL1201862, “PubChem BioAssay data set” (2004).
Out of some 44,000 sequences screened, about 3,200 (7.3%) were called active. Cut-off read from the data, not from the text of the source: active = GI50 up to about 1.1 µM and inactive = higher. What follows is part of a selection rich in actives, with near analogues and random picks from the rest. Measured potencies and affinities stand elsewhere.

What follows are substances tested on DU-145.

In order of rising GI50:
1. [Bis(aminomethyl)pentamethylenesilane]tetrachloropaltinum(IV), CHEMBL2146204  344 nM
2. [Bis(aminomethyl)pentamethylenesilane]dichloropaltinum(II), CHEMBL2146202  1290 nM
3. CISPLATIN, CHEMBL11359  1990 nM
4. [Bis(aminomethyl)tetramethylenesilane]tetrachloropaltinum(IV), CHEMBL2146189  2220 nM
5. [Bis(aminomethyl)dimethylsilane]tetrachloroplatinum(IV), CHEMBL2146190  5020 nM
6. [Bis(aminomethyl)tetramethylenesilane]dichloropaltinum(II), CHEMBL2146205  8150 nM
